Here are results for six compounds from PubChem BioAssay (EPA / NIEHS).

Results filed as inconclusive are left out. The source made the active and inactive calls. How the source made its calls, unless noted: active means hit-call score of the fitted dose curve at least 0.9, where 1 is the maximum; inactive means score below 0.9.

The target of assay [1] is Glucocorticoid receptor (Homo sapiens) (UniProt P04150). Briefly: ATG_GR_TRANS: Attagene TRANS-FACTORIAL HepG2 Assay for human Glucocorticoid Receptor (GR) (AID 2282978; active means hit-call score of the fitted dose curve at least 0.9, where 1 is the maximum;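 further: activators score as hits since higher reporter transcript over DMSO is fitted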). Conditions: HepG2 Attagene TRANS GR reporter, mRNA transcription. Put shortly: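 Exogenous NR-GAL4 fusion activity was assessed through induced GAL4-UAS reporter transcripts in transfected human HepG2 cells, quantified after 24 h by RT-PCR and fluorescent capillary electrophoresis with DMSO as baseline.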

The target of assay [2] is Bile acid receptor (Homo sapiens) (UniProt Q96RI1). The assay is described as follows: ATG_FXR_TRANS: Attagene TRANS-FACTORIAL HepG2 Assay for Farnesoid X Receptor (FXR) (AID 2282979; active means hit-call score of the fitted dose curve at least 0.9, where 1 is the maximum;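 further: hits raise reporter mRNA above DMSO so AC50 marks FXR activation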). Conditions: HepG2 Attagene TRANS FXR-GAL4 reporter transcription. Put shortly: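 Transient transfection of HepG2 with multiplexed GAL4-UAS reporter units; exogenous FXR-GAL4 chimera. Dose 24 h → TriZol RNA → oligo(dT) RT → PCR, 6-FAM primer extension, HpaI cut → CE. Gain vs DMSO.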

The target in assay [3] is Oxysterols receptor LXR-alpha (Homo sapiens) (UniProt Q13133). The assay is described as follows: ATG_LXRa_TRANS: Attagene TRANS-FACTORIAL HepG2 Assay for human Liver X Receptor alpha (LXRa) (AID 2282980; active means hit-call score of the fitted dose curve at least 0.9, where 1 is the maximum). As to conditions: HepG2 Attagene TRANS reporter, LXRa transactivation. An outline of the steps:
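Transfect HepG2 with GAL4-UAS multiplex reporter constructs (TRANS format, chimeric receptor-GAL4); treat 24 h; extract RNA, reverse-transcribe, PCR-amplify, FAM-label, HpaI-digest; resolve fragments by capillary electrophoresis. Upward response vs DMSO.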

The target of assay [4] is Oxysterols receptor LXR-beta (Homo sapiens) (UniProt P55055). Briefly: ATG_LXRb_TRANS: Attagene TRANS-FACTORIAL HepG2 Assay for human Liver X Receptor beta (LXRb) (AID 2282981; active means hit-call score of the fitted dose curve at least 0.9, where 1 is the maximum). As to conditions: HepG2 Attagene TRANS GAL4-LXRb reporter, mRNA. An outline of the steps: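 After 24 h of chemical treatment, transfected HepG2 cells yield total RNA; reporter cDNA is PCR-amplified, FAM-labelled, HpaI-cut and run on capillary electrophoresis. Signal reflects chimeric LXRb-Gal4 activity on GAL4-UAS reporters.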

Assay [5] deals with Hepatocyte nuclear factor 4-alpha (Homo sapiens) (UniProt P41235). Briefly: ATG_HNF4a_TRANS: Attagene TRANS-FACTORIAL HepG2 Assay for human Hepatocyte Nuclear Factor 4 alpha (HNF4a) (AID 2282982; active means hit-call score of the fitted dose curve at least 0.9, where 1 is the maximum). Conditions: HepG2 HNF4a transactivation reporter, mRNA readout. Put shortly: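 Multiplexed reporter assay: transfected HepG2, 24 h exposure, total RNA → oligo(dT) RT → PCR → 6-FAM extension → HpaI digest → CE fluorescence. DMSO = negative control.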

A short description of assay [6]: ATG_M_06_TRANS: Attagene TRANS-FACTORIAL HepG2 Assay for M06 Transcription Factor (Internal Marker) (AID 2282983; active means hit-call score of the fitted dose curve at least 0.9, where 1 is the maximum;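 further: reporter transcript level by RT-PCR then capillary electrophoresis fluorescence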). As to conditions: HepG2 Attagene TRANS M06 internal marker reporter. Put shortly:
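Background control endpoint: reporter mRNA from transiently transfected HepG2 after 24 h dosing, detected by RT-PCR with capillary electrophoresis fluorescence. Analysed for gain versus DMSO.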

Assay [7] in a line: ATG_M_32_TRANS: Attagene TRANS-FACTORIAL HepG2 Assay for M32 Transcription Factor (Internal Marker) (AID 2282984; active means hit-call score of the fitted dose curve at least 0.9, where 1 is the maximum;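 further: transcript level of a background control reporter unit measured by RT-PCR and capillary electrophoresis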). As to conditions: HepG2 Attagene TRANS M32 internal marker reporter. Put shortly: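 Cell-based TRANS-format assay in HepG2: exogenous chimeric GAL4 reporter units transiently expressed, compounds applied 24 h. Reporter mRNA detected by RT-PCR plus capillary electrophoresis; this readout is an internal background marker.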

The target of assay [8] is Nuclear receptor subfamily 4 group A member 2 (Homo sapiens) (UniProt P43354). Briefly: ATG_NURR1_TRANS: Attagene TRANS-FACTORIAL HepG2 Assay for human Nuclear Receptor Related Protein 1 (NURR1) (AID 2282985; active means hit-call score of the fitted dose curve at least 0.9, where 1 is the maximum). As to conditions: HepG2 Attagene TRANS reporter, mRNA readout. Put shortly:
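Measures transcriptional activation by an exogenous NR-Gal4 chimera in transfected HepG2 liver cells. After 24 h, reporter RNA is reverse-transcribed, amplified and resolved by capillary electrophoresis; DMSO defines baseline.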

The target in assay [9] is Transcriptional activator Myb (Homo sapiens) (UniProt P10242). Briefly: ATG_Myb_CIS: Attagene CIS-FACTORIAL HepG2 Assay for human Myeloblastosis (Myb) Proto-Oncogene Transcription Factor (AID 2282986). Conditions: HepG2 Attagene CIS-FACTORIAL Myb reporter transcription; actives raise or lower the signal. An outline of the steps: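 In this HepG2 transient-transfection format, cis-regulated reporter mRNA is quantified 24 h post-dosing by RT-PCR with capillary electrophoresis, fitted bidirectionally to DMSO baseline.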

A short description of assay [10]: ATG_NFI_CIS: Attagene CIS-FACTORIAL HepG2 Assay for human Nuclear Factor I (NFI) (AID 2282989). As to conditions: HepG2 cis-regulatory reporter, NFI response element transcription; actives raise or lower the signal. Put shortly: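 Transfected HepG2 liver cells, exposed 24 h, supplied total RNA for oligo(dT) reverse transcription and reporter-specific PCR. Labelled, HpaI-cut fragments were sized by capillary electrophoresis; DMSO set the baseline for bidirectional fitting.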

For assay [11], the target named is Myc proto-oncogene protein (Homo sapiens) (UniProt P01106). Briefly: ATG_Myc_CIS: Attagene CIS-FACTORIAL HepG2 Assay for human Myelocytomatosis (Myc) Proto-Oncogene Transcription Factor (AID 2282990). Conditions: HepG2, Attagene cis-reporter transcription factor activity; actives raise or lower the signal. Put shortly:
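HepG2, transient MRTU transfection (cis promoters, endogenous TFs); 24 h dosing; TriZol RNA → oligo(dT) RT → PCR → 6-FAM primer extension → HpaI cut → CE. Bidirectional fit vs DMSO.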

A short description of assay [12]: ATG_NF_kB_CIS: Attagene CIS-FACTORIAL HepG2 Assay for human Nuclear Factor Kappa B (NF-kB) (AID 2282991). Conditions: HepG2 Attagene cis-factorial NF-kB reporter mRNA; actives raise or lower the signal. Put shortly: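 Endpoint from a 52-component multiplexed HepG2 reporter panel: cis-regulated transcription units transiently transfected, 24 h dosing, reporter mRNA quantified by RT-PCR and capillary electrophoresis, scored as increase or decrease against DMSO.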

The nature of assay [13]: ATG_NRF2_ARE_CIS: Attagene CIS-FACTORIAL HepG2 Assay for human Nuclear Factor Erythroid 2 Related Factor 2 (NFR2) response to Antioxidant Response Elements (ARE) (AID 2282992).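 On AC50: reporter mRNA level measured by RT-PCR and capillary electrophoresis fluorescence.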 As to conditions: HepG2 Attagene ARE/NRF2 reporter, transcription factor activity; actives raise or lower the signal. An outline of the steps:
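Fluorescence intensity of reporter-specific cDNA fragments, separated by capillary electrophoresis, reflects mRNA induction in transfected HepG2 cells at 24 h. Activity is fitted bidirectionally, DMSO serving as baseline.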

Assay [14] is described as follows: ATG_Oct_MLP_CIS: Attagene CIS-FACTORIAL HepG2 Assay for human Octamer-Binding Transcription Factor (Oct) (AID 2282993). Conditions: HepG2 Attagene cis-factorial Oct reporter, mRNA; actives raise or lower the signal. Put shortly:
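Using HepG2 cells bearing transfected cis-reporter constructs, mRNA induction was read after 24 h by fluorescent RT-PCR and capillary electrophoresis, with DMSO defining baseline for gain- or loss-of-signal fits.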

Assay [15] deals with Cellular tumor antigen p53 (Homo sapiens) (UniProt P04637). The assay is described as follows: ATG_p53_CIS: Attagene CIS-FACTORIAL HepG2 Assay for human p53 Transcription Factor (AID 2282994). As to conditions: HepG2 p53 cis-element reporter, Attagene mRNA; actives raise or lower the signal. Put shortly: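 Transiently transfected HepG2 (multiple cis reporter transcription units); exposure 24 h; reporter RNA via RT-PCR, 6-FAM extension, 2 h HpaI digest at 37 C, CE detection; DMSO baseline.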

Assay [16] in a line: BSK_3C_TissueFactor: BioMAP Diversity Plus: 3C Assay for Tissue Factor Biomarker Activity (AID 2282997). Conditions: BioMAP 3C HUVEC, tissue factor biomarker readout; actives raise or lower the signal. Put shortly:
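After a 24 h chemical exposure of primary human umbilical vein endothelial cells, Tissue Factor levels were quantified by ELISA.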

Assay [17] can be described thus: BSK_3C_uPAR: BioMAP Diversity Plus: 3C Assay for Urokinase-type plasminogen activator receptor (uPAR) Biomarker Activity (AID 2282998). As to conditions: BioMAP 3C HUVEC, uPAR biomarker ELISA; actives raise or lower the signal. Put shortly: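 In this endothelial cell-based assay, human umbilical vein primary cells were treated with chemicals and harvested at 24 h. uPAR was quantified using ELISA, with gains or losses fitted relative to DMSO controls.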
(In an ELISA, binding on a coated surface is turned into a signal by an enzyme label.)

Assay [18] in a line: BSK_3C_VCAM1: BioMAP Diversity Plus: 3C Assay for Vascular cell adhesion molecule 1 (VCAM1) Biomarker Activity (AID 2282999). Conditions: BioMAP 3C HUVEC, VCAM1 ELISA, cytokine-stimulated; actives raise or lower the signal. An outline of the steps: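 Activity fitted in both directions relative to DMSO, with ELISA measurement of the surface marker on primary HUVEC (3C) at 24 h post-treatment; parallel SRB staining (0.1% SRB, TCA-fixed, 560 nm) flagged overt cytotoxicity.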

Assay [19] is described as follows: BSK_4H_Eotaxin3: BioMAP Diversity Plus: 4H Assay for Eotaxin 3 Biomarker Activity (AID 2283000).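 On outcome: CCL26 protein level quantified by ELISA in parallel with SRB cytotoxicity check.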 As to conditions: primary human endothelial cells (HUVEC); actives raise or lower the signal. Put shortly: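 Chemicals were added to human umbilical vein endothelium cultures, and Eotaxin-3 was quantified by ELISA at 24 h. Values were derived by bidirectional fitting with DMSO serving as negative control and activity baseline.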

Assay [20] addresses Nuclear respiratory factor 1 (Homo sapiens) (UniProt Q16656). The assay is described as follows: ATG_NRF1_CIS: Attagene CIS-FACTORIAL HepG2 Assay for human Nuclear Respiratory Factor 1 (NRF1) Orphan Gene (AID 2282987). Conditions: HepG2 NRF1 cis-element reporter, Attagene multiplex; actives raise or lower the signal. Put shortly:
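Using DMSO as baseline, gain- or loss-of-signal was fitted for reporter mRNA levels in HepG2 cells transiently transfected with cis-regulated reporter units. Samples were taken 24 h after dosing and read by RT-PCR with capillary electrophoresis.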

Sequence of Oxysterols receptor LXR-beta (Homo sapiens) (P55055 whole entry, looked up, the tested form may be a part): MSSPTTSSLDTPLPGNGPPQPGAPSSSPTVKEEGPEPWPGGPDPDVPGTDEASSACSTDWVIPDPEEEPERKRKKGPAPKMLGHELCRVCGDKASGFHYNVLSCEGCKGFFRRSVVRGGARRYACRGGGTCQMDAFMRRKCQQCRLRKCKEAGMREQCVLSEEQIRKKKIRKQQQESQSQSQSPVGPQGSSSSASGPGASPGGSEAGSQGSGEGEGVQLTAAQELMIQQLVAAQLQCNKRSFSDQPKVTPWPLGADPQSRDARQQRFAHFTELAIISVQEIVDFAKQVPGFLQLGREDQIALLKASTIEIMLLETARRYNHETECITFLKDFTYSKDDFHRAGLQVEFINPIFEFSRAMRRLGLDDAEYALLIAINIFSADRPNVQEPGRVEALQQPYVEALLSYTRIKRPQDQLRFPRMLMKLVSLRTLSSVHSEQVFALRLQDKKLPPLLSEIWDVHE
Sequence of Myc proto-oncogene protein (Homo sapiens) (P01106 whole entry, looked up): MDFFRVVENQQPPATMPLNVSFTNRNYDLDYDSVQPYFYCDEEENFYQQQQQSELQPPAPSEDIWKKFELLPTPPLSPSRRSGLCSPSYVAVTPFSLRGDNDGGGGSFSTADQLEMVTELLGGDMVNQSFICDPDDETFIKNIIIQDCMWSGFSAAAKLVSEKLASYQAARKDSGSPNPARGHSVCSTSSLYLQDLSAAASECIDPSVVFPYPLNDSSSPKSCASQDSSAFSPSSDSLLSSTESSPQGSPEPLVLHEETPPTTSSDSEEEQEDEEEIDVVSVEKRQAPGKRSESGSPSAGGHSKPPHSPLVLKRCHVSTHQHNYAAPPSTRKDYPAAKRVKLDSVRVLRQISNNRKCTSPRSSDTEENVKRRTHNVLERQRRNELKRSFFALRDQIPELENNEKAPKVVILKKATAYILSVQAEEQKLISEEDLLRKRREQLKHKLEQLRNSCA
Sequence of Nuclear receptor subfamily 4 group A member 2 (Homo sapiens) (P43354 whole entry, looked up, the tested form may be a part): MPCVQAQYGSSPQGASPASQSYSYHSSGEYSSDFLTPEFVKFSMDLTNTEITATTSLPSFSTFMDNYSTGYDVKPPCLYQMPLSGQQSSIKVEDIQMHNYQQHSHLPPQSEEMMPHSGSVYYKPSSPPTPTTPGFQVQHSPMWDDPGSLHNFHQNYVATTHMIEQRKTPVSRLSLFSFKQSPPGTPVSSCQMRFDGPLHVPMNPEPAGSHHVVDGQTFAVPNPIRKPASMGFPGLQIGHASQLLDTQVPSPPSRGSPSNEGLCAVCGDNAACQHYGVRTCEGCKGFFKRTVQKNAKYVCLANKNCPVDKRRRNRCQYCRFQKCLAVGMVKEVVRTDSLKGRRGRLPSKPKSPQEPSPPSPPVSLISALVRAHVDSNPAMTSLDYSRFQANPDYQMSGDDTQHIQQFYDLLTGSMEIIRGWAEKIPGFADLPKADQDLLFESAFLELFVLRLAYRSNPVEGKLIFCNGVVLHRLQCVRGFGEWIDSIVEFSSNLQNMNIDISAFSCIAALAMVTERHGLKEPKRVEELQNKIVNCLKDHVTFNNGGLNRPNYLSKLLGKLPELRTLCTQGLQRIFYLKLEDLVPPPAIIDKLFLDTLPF
Sequence of Glucocorticoid receptor (Homo sapiens) (P04150 whole entry, looked up, the tested form may be a part): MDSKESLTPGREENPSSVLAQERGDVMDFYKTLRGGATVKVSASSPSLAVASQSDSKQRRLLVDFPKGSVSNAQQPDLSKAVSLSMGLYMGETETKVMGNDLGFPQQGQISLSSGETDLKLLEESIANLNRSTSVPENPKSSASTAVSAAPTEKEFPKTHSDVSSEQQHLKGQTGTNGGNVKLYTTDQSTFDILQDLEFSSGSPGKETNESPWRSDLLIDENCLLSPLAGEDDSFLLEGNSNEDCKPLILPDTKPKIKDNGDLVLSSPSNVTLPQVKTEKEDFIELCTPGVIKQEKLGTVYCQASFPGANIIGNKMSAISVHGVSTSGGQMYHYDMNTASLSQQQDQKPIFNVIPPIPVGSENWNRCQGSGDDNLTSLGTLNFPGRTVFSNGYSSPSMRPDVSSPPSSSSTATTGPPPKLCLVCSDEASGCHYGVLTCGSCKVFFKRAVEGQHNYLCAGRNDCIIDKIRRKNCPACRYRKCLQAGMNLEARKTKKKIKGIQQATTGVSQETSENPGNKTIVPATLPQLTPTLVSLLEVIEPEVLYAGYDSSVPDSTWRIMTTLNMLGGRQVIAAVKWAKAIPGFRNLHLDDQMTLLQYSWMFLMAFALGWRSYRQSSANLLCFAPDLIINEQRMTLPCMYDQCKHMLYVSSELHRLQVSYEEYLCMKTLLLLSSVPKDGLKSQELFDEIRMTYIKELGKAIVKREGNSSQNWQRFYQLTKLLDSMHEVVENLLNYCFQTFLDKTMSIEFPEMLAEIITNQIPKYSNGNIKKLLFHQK
Sequence of Hepatocyte nuclear factor 4-alpha (Homo sapiens) (P41235 whole entry, looked up): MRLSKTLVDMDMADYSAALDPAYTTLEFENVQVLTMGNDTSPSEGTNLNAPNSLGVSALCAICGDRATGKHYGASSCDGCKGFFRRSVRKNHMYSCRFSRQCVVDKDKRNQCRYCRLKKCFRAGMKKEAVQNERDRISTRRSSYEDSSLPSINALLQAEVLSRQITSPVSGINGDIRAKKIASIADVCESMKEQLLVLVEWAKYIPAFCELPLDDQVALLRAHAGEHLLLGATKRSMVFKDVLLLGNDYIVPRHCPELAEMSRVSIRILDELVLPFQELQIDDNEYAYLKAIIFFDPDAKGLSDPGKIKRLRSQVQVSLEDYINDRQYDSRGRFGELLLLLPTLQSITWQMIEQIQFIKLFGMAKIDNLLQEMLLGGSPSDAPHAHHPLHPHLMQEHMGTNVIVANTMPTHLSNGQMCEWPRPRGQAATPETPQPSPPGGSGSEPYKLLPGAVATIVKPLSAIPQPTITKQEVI
Sequence of Bile acid receptor (Homo sapiens) (Q96RI1 whole entry, looked up, the tested form may be a part): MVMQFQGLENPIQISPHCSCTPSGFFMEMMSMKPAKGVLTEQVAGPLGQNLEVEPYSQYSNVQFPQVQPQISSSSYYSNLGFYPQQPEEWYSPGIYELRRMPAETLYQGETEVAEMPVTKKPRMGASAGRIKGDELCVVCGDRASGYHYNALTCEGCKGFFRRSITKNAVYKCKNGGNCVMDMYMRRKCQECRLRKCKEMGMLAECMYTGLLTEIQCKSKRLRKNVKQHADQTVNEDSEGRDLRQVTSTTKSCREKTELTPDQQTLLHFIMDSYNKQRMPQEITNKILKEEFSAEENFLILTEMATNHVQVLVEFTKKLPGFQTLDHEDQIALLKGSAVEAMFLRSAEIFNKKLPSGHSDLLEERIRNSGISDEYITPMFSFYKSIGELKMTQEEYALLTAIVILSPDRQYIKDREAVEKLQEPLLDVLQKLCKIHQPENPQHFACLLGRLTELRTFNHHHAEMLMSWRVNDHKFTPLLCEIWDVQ
Sequence of Cellular tumor antigen p53 (Homo sapiens) (P04637 whole entry, looked up): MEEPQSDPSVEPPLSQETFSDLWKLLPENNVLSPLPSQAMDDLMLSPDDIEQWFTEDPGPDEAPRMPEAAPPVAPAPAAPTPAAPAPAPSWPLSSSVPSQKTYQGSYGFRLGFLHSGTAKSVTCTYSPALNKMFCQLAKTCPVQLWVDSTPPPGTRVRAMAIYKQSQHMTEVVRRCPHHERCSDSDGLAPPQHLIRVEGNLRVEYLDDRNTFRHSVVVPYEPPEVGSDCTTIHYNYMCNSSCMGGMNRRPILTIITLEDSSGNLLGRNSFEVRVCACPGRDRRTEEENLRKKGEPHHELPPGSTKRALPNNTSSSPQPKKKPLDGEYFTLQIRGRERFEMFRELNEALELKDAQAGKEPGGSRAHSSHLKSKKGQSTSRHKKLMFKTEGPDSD
Sequence of Nuclear respiratory factor 1 (Homo sapiens) (Q16656 whole entry, looked up): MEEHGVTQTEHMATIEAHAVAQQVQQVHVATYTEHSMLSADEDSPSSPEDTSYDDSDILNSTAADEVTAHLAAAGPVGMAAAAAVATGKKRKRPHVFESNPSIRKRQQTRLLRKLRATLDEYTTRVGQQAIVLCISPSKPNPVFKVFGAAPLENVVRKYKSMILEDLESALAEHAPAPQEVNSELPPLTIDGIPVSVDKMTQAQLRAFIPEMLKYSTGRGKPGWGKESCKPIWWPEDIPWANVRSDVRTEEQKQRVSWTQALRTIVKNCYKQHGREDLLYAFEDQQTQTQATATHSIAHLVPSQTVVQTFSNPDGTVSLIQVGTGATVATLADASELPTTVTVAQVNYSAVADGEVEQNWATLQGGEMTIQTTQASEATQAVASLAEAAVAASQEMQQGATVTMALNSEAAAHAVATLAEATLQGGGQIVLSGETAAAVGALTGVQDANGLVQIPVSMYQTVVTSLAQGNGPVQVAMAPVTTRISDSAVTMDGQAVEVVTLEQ
Sequence of Transcriptional activator Myb (Homo sapiens) (P10242 whole entry, looked up): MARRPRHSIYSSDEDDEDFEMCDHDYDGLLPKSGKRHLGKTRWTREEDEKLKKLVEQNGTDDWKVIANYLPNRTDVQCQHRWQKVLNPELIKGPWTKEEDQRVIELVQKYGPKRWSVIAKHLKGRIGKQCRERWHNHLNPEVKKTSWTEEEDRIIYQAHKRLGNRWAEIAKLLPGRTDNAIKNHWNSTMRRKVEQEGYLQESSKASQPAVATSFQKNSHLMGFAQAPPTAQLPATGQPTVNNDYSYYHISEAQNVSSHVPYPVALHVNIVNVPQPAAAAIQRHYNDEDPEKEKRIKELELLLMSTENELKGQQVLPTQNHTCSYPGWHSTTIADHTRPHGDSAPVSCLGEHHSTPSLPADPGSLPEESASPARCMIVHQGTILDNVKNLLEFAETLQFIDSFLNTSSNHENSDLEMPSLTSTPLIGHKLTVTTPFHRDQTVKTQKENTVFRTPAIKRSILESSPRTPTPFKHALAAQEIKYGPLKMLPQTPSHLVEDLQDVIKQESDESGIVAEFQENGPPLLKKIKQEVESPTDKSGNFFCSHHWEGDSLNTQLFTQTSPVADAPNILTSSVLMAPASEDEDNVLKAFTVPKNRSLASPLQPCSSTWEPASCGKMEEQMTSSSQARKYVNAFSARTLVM

`Cc1cc(N=Nc2ccccc2C)ccc1N`: the result in assay [1], in [2], in assay [3], in assay [4], in [5] and in [6] was inactive. In addition, the compound was classed as inactive in assay [7], in assay [8], in assay [9], in assay [10], in assay [11] and in assay [12]. For the same compound, the call in assay [15], in assay [16] and in assay [18] was inactive. Moreover, the AC50 (as a rule, the concentration at which the activity in the assay is half-maximal) is 7.21 µM (active) in assay [13], 20.4 µM (active) in assay [14], 10.4 µM (active) in [17] and 14.2 µM (active) in [19].
Take `CC(C)COC(=O)c1ccccc1C(=O)OCC(C)C`: the result in assay [1], in [2], in assay [6], in [7], in assay [8] and in [9] was inactive. The result in [20], in assay [10], in assay [11], in assay [17] and in assay [19] was inactive. Moreover, the AC50 in assay [13] was 36 µM (active); in assay [14] it was 83 µM (active); in assay [16], 12.4 µM (active); in [18], 26.8 µM (active).
Turning to `c1ccc2c(c1)oc1ccccc12`, the compound was classed as inactive in assay [1], in assay [4], in assay [6], in [7], in [8] and in [9]. Also, the result in [20], in [10], in [12], in assay [13], in assay [14] and in assay [15] was inactive. Further, the outcome in assay [16], in assay [17], in [18] and in assay [19] was inactive.
For the compound `CCCCOC(=O)c1ccccc1C(=O)OCc1ccccc1`, the outcome in [1], in assay [3], in assay [5], in [6], in [7] and in assay [9] was inactive. For the same compound, the outcome in assay [10], in [11], in [12], in assay [14], in assay [15] and in assay [16] was inactive. Also, the result in assay [17], in assay [18] and in [19] was inactive. Besides, the AC50 in assay [13] is 48.3 µM (active).
For `Oc1ccccc1Cl`, the compound was classed as inactive in [1], in assay [4], in assay [6], in assay [7], in assay [8] and in [9]. For the same compound, the compound was classed as inactive in [20], in assay [10], in [11], in [12], in [14] and in assay [15]. Further, the outcome in [16], in assay [17], in [18] and in [19] was inactive. Further, the AC50 in [13] is 52 µM (active).
As for `CCOC(=O)[C@]1(c2ccccc2)Oc2ccccc2[C@@H]1N`, the compound was called inactive in assay [1], in assay [2], in assay [5], in assay [8], in assay [9] and in [18]. Also, the AC50 is 58.2 µM (active) in [20]; 46.4 µM (active) in assay [10]; 33 µM (active) in assay [12]; 34.7 µM (active) in assay [13]; 28.8 µM (active) in assay [14]; 20 µM (active) in assay [16]. The AC50 in assay [17] is 20 µM (active); in assay [19], 29.6 µM (active).
